# This is a sample that favours compounds with a hit; in the whole collection about 7% have one here.
# USP30 block – blocks human USP30 ubiquitin-rhodamine cleavage. 47,000 compounds, 5.3% hits. inhibition, % at 25 µM. purified USP30, Ub-rhodamine cleavage fluorescence
# USP28 block – human USP28 deubiquitinase inhibition. purified USP28, Ub-rhodamine cleavage fluorescence, 30 min. inhibition, % at 25 µM. 47,000 compounds, 3% hits. AID 1645857
# A number is an active result; n = inactive. Cut-off read from the data, not from the text of the source: active = inhibition above about 30%; inactive = the rest.
SMILES,USP30 block,USP28 block
CCC(C)N1CNc2c(c(=O)[nH]c(=O)n2Cc2ccco2)C1 (stereo not given),39,n
N#Cc1ccc(-c2ccc(OCC(=O)Nc3ccc4c(c3)CCC4)cc2)cc1,43.9,40.7
Cc1cc(OCC(=O)Nc2ccc(N3CCCCC3)cc2)ccc1C(C)C,n,n
CCCCCNc1ncnc2c1[nH]c1ccc(OCC)cc12,n,n
CC(=O)N(CC(=O)O)[C@@H]1C[C@@H]2CO[C@H](c3ccccc3)C[C@@H]2C1,n,n
COc1ccc(N(C(=O)CCCC(=O)Nc2ccccn2)C(C(=O)NC2CCCCC2)c2ccc(Cl)cc2)cc1 (stereo not given),37,n
COc1cccc(CC(=O)N[C@@H](C)c2nc3cc(-c4ccc(F)cc4)ncn3n2)c1,n,n
CCc1nc(-c2ccc(C(=O)Nc3ccc(C(C)=O)cc3)cc2)no1,n,n
COc1ccc(CNC(=O)c2cccc(-c3cnc(N4CCCC4)nc3)c2)cc1,49.3,n
O=C(/C=C/c1ccc(Br)cc1)NCCN1CCOCC1,n,n
O=C1c2ccccc2NC2(C(=O)Nc3ccc(Br)cc32)N1c1ccccc1 (stereo not given),n,86
O=S(=O)(c1cc(F)cc(F)c1)N1CCCn2c(nc3ccccc32)C1,38,n
COc1ccc(Cl)cc1C(=O)NNC(=O)c1cc(-c2ccccc2)n[nH]1,n,n
CC(C)N1CCC2(CC1)Nc1ccccc1C(=O)N2Cc1ccccc1,n,n
O=C(C1CCCN(c2cnc3nccnc3c2)C1)N1CCN(c2ccccc2F)CC1 (stereo not given),n,n
COc1cc(C2C3=C(CCCC3=O)Nc3c(C(=O)Nc4ccccc4)cnn32)ccc1O (stereo not given),n,n
Cc1nc(-c2ccc(NC(=O)N3CCN(c4ccccc4F)CC3)cc2)no1,n,n
CN(C)c1ccc(C2CC(c3c(O)n(C)c(=O)[nH]c3=O)=Nc3ccccc3S2)cc1 (stereo not given),n,51
Oc1cc2ccccc2cc1-c1nc2c3cnn(-c4ccc(F)cc4)c3ncn2n1,n,n
O=C(c1ccncc1)N1CCN(Cc2ccccc2C(F)(F)F)CC1,n,n
COCCN1C[C@@]23CN(C(=O)c4ccncc4)C[C@@H](C[C@@H]2S1(=O)=O)O3,n,n
CCOc1cccc(CNc2nc3ccncc3n(Cc3ccccc3)c2=O)c1,36,n
COc1cc(OC)nc(C(=O)N2CCN(Cc3ccccc3)CC2)n1,n,n
O=C1COc2ccc(Br)cc2CN1Cc1ccccc1F,n,39.9
O=C(C1c2ccccc2C(=O)N(C2CCCC2)C12CCCCC2)N1CCOCC1 (stereo not given),n,n
SMILES,USP30 block,USP28 block
Cc1ccc(CNC(=O)c2cc3occc3c(Nc3ccccc3)n2)cc1,n,n
COc1cc(OC)cc(-n2c(=O)c3sccc3n(CC(=O)c3ccc(F)cc3)c2=O)c1,56,n
O=C(COc1cccc(-n2cnnn2)c1)Nc1ccc2c(c1)OCCO2,n,50.4
O=C(NCc1ccc(F)cc1)C1CCCN(c2cnc3nccnc3c2)C1 (stereo not given),n,n
COc1ccc(CC(=O)N2CCN(S(=O)(=O)c3ccc4c(c3)OCCCO4)CC2)cc1,n,n
CC(C)CCn1c(=O)c2ccccc2n2c(CCC(=O)NC3CCCCCC3)nnc12,50,n
CO[C@H]1/C=C/OC2(C)Oc3c(C)c(O)c4c(c3C2=O)C2(C=C(NC(=O)/C(C)=C\C=C\[C@H](C)[C@H](O)[C@@H](C)[C@@H](O)[C@@H](C)[C@H](OC(C)=O)C1C)C4=O)OCC(=O)O2 (stereo not given in full),n,n
CN(C)c1ncc(CN2CCC(C3CC=CCN(Cc4ccc(F)cc4)C3=O)CC2)cn1 (stereo not given),n,n
CCCCn1c(=O)c(CCC(=O)OCC(=O)Nc2ccccc2C#N)nc2ccccc21,n,n
COc1ccc(Cn2c(=O)n(C)c3ncncc32)cc1F,n,n
Cc1cc(-c2cnc(NCc3cccc(F)c3)nc2[C@@H]2CCCO2)on1,n,35
O=C(c1cc(-c2ccc(Cl)cc2)n[nH]1)N1CCN(c2ccc(N3CCOCC3)nn2)CC1,n,n
C[C@@]12CCc3occc3C1CCC13CC(CCC12)[C@@](O)(CO)C3 (stereo not given in full),32,n
O=C(NCc1ccc2c(c1)OCO2)c1[nH]nc2c1CCc1ccccc1-2,56.9,n
O=C(CCSCc1ccccc1F)NCCc1ccccc1,n,n
CCc1nc(SCc2ccco2)c2oc3ccccc3c2n1,n,n
Cc1ccc(C)c(OCCCn2c(CCNC(=O)C3CCCCC3)nc3ccccc32)c1,n,n
CCc1ccc(CN2CCC(c3nc(-c4cnccn4)n[nH]3)CC2)cc1,n,n
COc1ccc(CC(=O)N2CCc3cc(OC)c(OC)cc3C2COc2ccc([N+](=O)[O-])cc2)cc1 (stereo not given),44,n
COc1cc(OC)c(NC(=O)CCCC2=NS(=O)(=O)c3ccccc3N2)cc1Cl,n,n
O=C(c1ccc[nH]1)N1CCN(Cc2nncn2C2CCCCC2)CC1,n,n
Cc1ccc(CN2CCCn3nc(C(=O)NCc4ccc(F)cc4)cc3C2=O)cc1,55.5,n
